Experimental data: PubChem BioAssay AID743280 (The Scripps Research Institute Molecular Screening Center, 2014)
Among all 2,000 compounds or so, about 680 (34%) were called active.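 The calls were made as follows: active = mean inhibition across triplicates above the hit cutoff set in the earlier primary screen (cut at about 19% in these data); inactive = the rest.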 Only a sample is shown.

target: Group 3 secretory phospholipase A2 (Homo sapiens) (UniProt Q9NZ20); test: HGIII-sPLA2 enzyme inhibition – biochemical, QFRET, triplicate, confirmation (AID 743280); details: recombinant hGIII-sPLA2, BODIPY PC-A2 QFRET fluorescence; at 12.2 µM; stronger effect = higher value;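 also: 0% = enzyme with DMSO and 100% = DMSO wells lacking enzyme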
Sequence (Q9NZ20 whole entry, looked up): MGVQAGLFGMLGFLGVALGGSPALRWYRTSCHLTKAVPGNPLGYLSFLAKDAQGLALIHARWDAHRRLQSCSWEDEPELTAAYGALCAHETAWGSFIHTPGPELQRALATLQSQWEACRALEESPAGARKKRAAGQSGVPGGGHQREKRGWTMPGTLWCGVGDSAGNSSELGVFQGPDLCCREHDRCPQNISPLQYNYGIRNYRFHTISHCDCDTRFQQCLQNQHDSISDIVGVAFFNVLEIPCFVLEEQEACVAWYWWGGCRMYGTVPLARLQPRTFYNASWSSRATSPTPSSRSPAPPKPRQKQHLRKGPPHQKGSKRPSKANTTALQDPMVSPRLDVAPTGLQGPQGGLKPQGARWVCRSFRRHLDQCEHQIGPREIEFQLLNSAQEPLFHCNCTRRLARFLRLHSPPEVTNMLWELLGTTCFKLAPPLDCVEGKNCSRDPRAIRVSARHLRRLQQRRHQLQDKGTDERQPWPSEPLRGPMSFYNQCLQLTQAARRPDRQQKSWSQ

inhibition, active:
c1ccc(C2=Nc3cccc4cccc(c34)N2)cc1 50.5%
C=CCn1c(C23CC4CC(CC(C4)C2)C3)n[nH]c1=S 27.1%
C/C(=N\NC(=S)Nc1ccc(C)cc1)c1cc2ccccc2o1 40.2%
O=C(N/N=C/c1cc(Cl)cc([N+](=O)[O-])c1O)C(O)(c1ccccc1)c1ccccc1 35.7%
CC(Oc1ccc2ccccc2c1)C(=O)NNC(=S)NC(=O)c1ccco1 (stereo not given) 22.6%
CC(C)CC(=O)NC(=S)NNC(=O)c1cccc([N+](=O)[O-])c1 31.6%
Cc1cccc(-n2cnc(C(=O)NNC(=S)Nc3ccccc3)c2)n1 46.5%
O=C(OC12CC3CC(CC(C3)C1)C2)c1ccc(NCc2cc(O)ccc2O)cc1 42.8%
Brc1ccccc1C1Nc2cccc3cccc(c23)N1 58.1%
COc1ccc(C(=O)NNC(=S)NC(=O)c2ccccc2)cc1 22.1%
Nc1ccc2c(c1)C(O)c1ccc(Cl)cc1-2 (stereo not given) 26.1%
O=C(NNC(=S)Nc1ccc(F)cc1)[C@H]1C[C@@H]1c1ccccc1 35.9%
CSC1=NN(c2ccccc2)CN(c2ccccc2)N1C 25.6%
S=C(NNC(=S)NC1CC2CCC1C2)NC1CC2C=CC1C2 (stereo not given) 22.1%
Cc1ccc(-c2csc(NNC(=O)c3ccccc3)n2)cc1 56.7%
COc1ccc(Cl)cc1C(=O)NNC(=S)NC1CCCC1 38.5%
COc1ccc(C(=O)NC(=S)NNC(=O)c2c(-c3ccccc3)noc2C)cc1 35.4%
O=C1C(=O)N(Cc2ccc(-c3ccsc3)cc2)c2ccc(OC(F)(F)F)cc21 32.9%
O=C(NNC(=S)NC1CC2CCC1C2)c1ccc(Cl)cc1 (stereo not given) 22.9%
CCOc1ccc2[nH]c(=S)sc2c1 27.4%

inhibition, inactive:
CC(C)(c1ccccc1)c1ccc(OCCN)cc1 0.24%
CC(C)=CCCC1(C)C=Cc2c(ccc3c2[nH]c2cc(O)c(C)cc23)O1 (stereo not given) -8.08%
COCCCNC(=O)CNC(=S)N(Cc1cc(OC)c(OC)c(OC)c1)C1CCCC1 7.62%
COc1ccc(C(=O)Nc2sc(C)c(C)c2CN2CCOCC2)cc1 8%
Cc1ccc(C2CC(c3cccc(C)c3)n3nc(N)nc3N2)cc1 (stereo not given) 6.67%
O=C(CSc1nc2ccccc2n1Cc1ccccc1)NNC(=S)Nc1ccccc1 15.2%
C=CCNc1scc(-c2ccccc2)[n+]1CC=C 10.9%
Cc1c(Cl)cccc1NC(=S)NCc1ccc2c(c1)OCO2 13.1%
CCc1cccc(CC)c1NC(=S)NCc1ccc2[nH]c(C)cc2c1 -6.2%
CC(C(=O)Nc1ccccc1-c1ccccc1)N1CCOCC1 (stereo not given) 3.12%
Cc1cccc(C)c1NC(=O)CN1C(=O)C(C)Oc2ccccc21 (stereo not given) 3.96%
COc1cc(NS(=O)(=O)c2ccc3ccccc3c2)c2ncccc2c1 11%
COc1ccccc1OCCn1c(SCC(N)=O)nc2ccccc21 13.8%
CC(C)c1cc(C(=O)N/N=C/c2ccoc2)c(O)c(C(C)C)c1 9.71%
Cc1ccc(C2Nc3ccccc3C(=O)N2CCN2CCNC2=O)cc1 (stereo not given) -3.41%
Cc1cccc(N2CCN(c3ccc(NC(=O)/C=C\C(=O)O)cc3)CC2)c1 7.11%
CCN(Cc1ccccc1)C(=O)CN1C(=S)NC(C)(C)CC1C (stereo not given) 8.88%
CCCCn1c(=S)[nH]c2ccccc2c1=O 12.9%
CCOC12CC(C)(C)CC(C)(CC3=C1C(=O)CC(C)(C)C3)C2 (stereo not given) 0.63%
O=C(COc1ccc(S(=O)(=O)NCc2ccccc2)cc1)N1CCOCC1 -1.27%
COc1ccnc(NC(=S)N2CCN(c3ncc(C(F)(F)F)cc3Cl)CC2)c1 19%
CC(=O)c1nnn(-c2ccc(Cl)cc2C#N)c1C 1.06%
NS(=O)(=O)c1ccc(CCNC(=O)NC2CCCCC2)cc1 -1.05%
CN(CC(=O)Nc1ccc(N2CCOCC2)cc1)CC(=O)Nc1ccccc1[N+](=O)[O-] -2.32%
CC(C)c1ccc(Nc2nnc(SCC(=O)c3nnc(-c4ccccc4)o3)s2)cc1 6.4%
NC(c1csc(NC(=O)Nc2ccccc2Oc2ccccc2)n1)c1ccccc1Cl (stereo not given) 8.22%
Cc1cccc(NC(=S)NCCN(C2CCCCC2)C2CCCC2)c1 15.1%
O=C(NN1C(=O)C2C3C=CC(C3)C2C1=O)c1ccco1 (stereo not given) 1.65%
CC(NC(=O)COC(=O)Cn1cc(C(F)(F)F)ccc1=O)c1ccccc1 (stereo not given) 0.6%
COc1cc(/C=N/n2c(C)n[nH]c2=S)ccc1OCc1ccccc1 6.69%
Cc1c(C(=O)N/N=C/c2ccccc2)[nH]c2c([N+](=O)[O-])cccc12 -5.71%
COC(=O)C(C)n1cnc2c(nnn2-c2ccc(F)cc2)c1=O (stereo not given) 1.8%
C/C(=N\NC(=O)CSc1nc2ccccc2c(=O)n1-c1ccccc1C)c1cccs1 -11%
COc1ccccc1OCC(=O)OCn1c(SC)nnc(C)c1=O -3.63%
CCNC(=S)Nc1ccc(OC(F)(F)F)cc1 10.7%
